Results on one sequence are retold here after PMC7862700, “An all-to-all approach to the identification of sequence-specific readers for epigenetic DNA modifications on cytosine”.

What all share (assay): DAPPL (digital affinity profiling via proximity ligation, sequencing); 10 mM Tris-HCl pH 7.5, 50 mM NaCl, 1 mM DTT, 4% glycerol, room temperature, 30 min; GST-TFs on glutathione beads, 16-mer random dsDNA library, 0.1% formaldehyde crosslink after washing; high values mean tight binding
One assay has as its target T1, FEV (Homo sapiens, UniProt Q99581 1-238).
T1 sequence: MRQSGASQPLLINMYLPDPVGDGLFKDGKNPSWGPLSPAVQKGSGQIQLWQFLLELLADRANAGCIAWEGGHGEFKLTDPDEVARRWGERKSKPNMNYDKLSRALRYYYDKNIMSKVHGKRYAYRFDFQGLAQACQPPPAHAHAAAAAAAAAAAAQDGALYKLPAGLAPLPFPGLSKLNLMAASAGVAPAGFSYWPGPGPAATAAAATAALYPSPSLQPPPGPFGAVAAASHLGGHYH
The conditions noted are these: protein: recombinant; tags: N-terminal GST; dsDNA, one strand shown. In short, it runs like this: (§1)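 Binding signal is each hexamer's read frequency for a factor divided by its frequency in the tag-only sample. The factors were GST-fused human transcription factors from yeast, captured on glutathione beads, DNA-barcoded and pooled with that sample. Pools were incubated with 200 nmole of a random double-stranded 16-mer DNA library in Tris/NaCl/DTT/glycerol buffer at room temperature for 30 min, then washed, crosslinked with 0.1% formaldehyde, proximity-ligated with BsaI/T4 ligase (1 h, 37 °C), PCR-amplified and sequenced on an Illumina NextSeq500.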

The target in another assay is ETV5 (Homo sapiens, UniProt P41161 1-510). The conditions noted are these: protein: recombinant; tags: N-terminal GST; dsDNA, one strand shown. In short, it runs like this: as §1
ETV5, sequence (P41161 whole entry): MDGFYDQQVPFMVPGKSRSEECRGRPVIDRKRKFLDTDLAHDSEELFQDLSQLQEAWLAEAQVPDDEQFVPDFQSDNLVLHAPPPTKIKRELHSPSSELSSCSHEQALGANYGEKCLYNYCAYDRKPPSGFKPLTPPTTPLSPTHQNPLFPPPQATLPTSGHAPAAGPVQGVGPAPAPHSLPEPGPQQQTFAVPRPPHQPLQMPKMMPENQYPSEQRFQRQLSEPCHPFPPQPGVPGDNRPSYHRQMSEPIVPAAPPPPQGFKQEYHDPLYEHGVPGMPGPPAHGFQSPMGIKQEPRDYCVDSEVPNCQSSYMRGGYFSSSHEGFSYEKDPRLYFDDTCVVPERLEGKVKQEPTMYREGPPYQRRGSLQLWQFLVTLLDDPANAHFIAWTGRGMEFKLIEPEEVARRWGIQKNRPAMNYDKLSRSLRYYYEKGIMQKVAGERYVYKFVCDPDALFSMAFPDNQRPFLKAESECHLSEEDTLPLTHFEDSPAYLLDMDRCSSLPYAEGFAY
For the next assay, the target named is HSF1 (Homo sapiens, UniProt Q00613 1-529). The note with it: protein: recombinant; tags: N-terminal GST; chain copies: 3; dsDNA, one strand shown. In short, it runs like this:
as §1

The next assay addresses T2, SPIC (Homo sapiens, UniProt Q8N5J4 1-248).
T2 sequence: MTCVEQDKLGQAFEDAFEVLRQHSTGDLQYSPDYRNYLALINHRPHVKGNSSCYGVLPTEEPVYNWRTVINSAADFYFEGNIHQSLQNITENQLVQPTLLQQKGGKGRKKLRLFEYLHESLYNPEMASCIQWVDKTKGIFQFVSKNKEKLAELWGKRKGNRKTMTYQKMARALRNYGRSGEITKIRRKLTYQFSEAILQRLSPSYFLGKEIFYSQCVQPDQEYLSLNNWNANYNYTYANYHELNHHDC
The conditions noted are these: protein: recombinant; tags: N-terminal GST; dsDNA, one strand shown. The gist of the method:
as §1

Another assay addresses ELF4 (Homo sapiens, UniProt Q99607 1-663). The note with it: protein: recombinant; tags: N-terminal GST; dsDNA, one strand shown. The gist of the method: as §1
A further assay addresses T3, ELK4 (Homo sapiens, UniProt P28324-2 1-405).
T3 sequence: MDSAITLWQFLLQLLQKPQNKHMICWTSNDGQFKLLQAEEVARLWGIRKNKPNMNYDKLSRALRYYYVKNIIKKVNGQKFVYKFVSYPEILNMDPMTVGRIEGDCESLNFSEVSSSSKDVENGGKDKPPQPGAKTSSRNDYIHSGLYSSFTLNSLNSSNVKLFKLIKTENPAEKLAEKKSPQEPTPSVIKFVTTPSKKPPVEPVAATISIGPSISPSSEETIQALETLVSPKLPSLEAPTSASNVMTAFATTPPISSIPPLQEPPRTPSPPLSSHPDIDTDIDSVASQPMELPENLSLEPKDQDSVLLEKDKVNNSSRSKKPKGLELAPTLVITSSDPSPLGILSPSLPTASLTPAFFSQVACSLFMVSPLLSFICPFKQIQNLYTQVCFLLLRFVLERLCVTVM
The conditions noted are these: protein: recombinant; tags: N-terminal GST; dsDNA, one strand shown. The gist of the method: as §1

The target of a further assay is T4, ETV2 (Homo sapiens, UniProt O00321 1-342).
T4 sequence: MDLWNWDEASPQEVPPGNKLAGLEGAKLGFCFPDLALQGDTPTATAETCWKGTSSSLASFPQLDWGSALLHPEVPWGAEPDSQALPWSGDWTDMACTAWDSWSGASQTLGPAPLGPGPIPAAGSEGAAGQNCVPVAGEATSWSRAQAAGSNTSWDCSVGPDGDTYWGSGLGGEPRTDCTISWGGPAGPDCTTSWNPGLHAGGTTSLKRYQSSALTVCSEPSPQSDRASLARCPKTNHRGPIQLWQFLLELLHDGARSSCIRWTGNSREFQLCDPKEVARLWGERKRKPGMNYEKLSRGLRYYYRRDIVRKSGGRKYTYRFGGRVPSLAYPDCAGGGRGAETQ
The conditions noted are these: protein: recombinant; tags: N-terminal GST; dsDNA, one strand shown. The gist of the method: as §1

A further assay concerns the target T5, ELF3 (Homo sapiens, UniProt P78545 1-371).
T5 sequence: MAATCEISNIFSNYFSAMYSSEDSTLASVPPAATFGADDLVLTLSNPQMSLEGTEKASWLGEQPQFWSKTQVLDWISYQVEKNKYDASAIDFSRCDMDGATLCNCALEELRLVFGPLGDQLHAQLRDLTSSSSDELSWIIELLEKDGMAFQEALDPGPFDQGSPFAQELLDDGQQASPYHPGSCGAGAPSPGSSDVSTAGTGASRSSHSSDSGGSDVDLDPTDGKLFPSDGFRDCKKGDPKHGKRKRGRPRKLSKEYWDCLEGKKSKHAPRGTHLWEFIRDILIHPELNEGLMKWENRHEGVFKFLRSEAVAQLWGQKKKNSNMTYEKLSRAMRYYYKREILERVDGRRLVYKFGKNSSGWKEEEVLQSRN
The conditions noted are these: protein: recombinant; tags: N-terminal GST; dsDNA, one strand shown. The gist of the method:
as §1

For a further assay, the target named is CRX (Homo sapiens, UniProt O43186 1-299). The conditions noted are these: protein: recombinant; tags: N-terminal GST; dsDNA, one strand shown. The gist of the method:
as §1

The target in another assay is ETV1 (Homo sapiens, UniProt P50549 1-477). The conditions noted are these: protein: recombinant; tags: N-terminal GST; dsDNA, one strand shown. In short, it runs like this: as §1
ETV1, sequence (P50549 whole entry): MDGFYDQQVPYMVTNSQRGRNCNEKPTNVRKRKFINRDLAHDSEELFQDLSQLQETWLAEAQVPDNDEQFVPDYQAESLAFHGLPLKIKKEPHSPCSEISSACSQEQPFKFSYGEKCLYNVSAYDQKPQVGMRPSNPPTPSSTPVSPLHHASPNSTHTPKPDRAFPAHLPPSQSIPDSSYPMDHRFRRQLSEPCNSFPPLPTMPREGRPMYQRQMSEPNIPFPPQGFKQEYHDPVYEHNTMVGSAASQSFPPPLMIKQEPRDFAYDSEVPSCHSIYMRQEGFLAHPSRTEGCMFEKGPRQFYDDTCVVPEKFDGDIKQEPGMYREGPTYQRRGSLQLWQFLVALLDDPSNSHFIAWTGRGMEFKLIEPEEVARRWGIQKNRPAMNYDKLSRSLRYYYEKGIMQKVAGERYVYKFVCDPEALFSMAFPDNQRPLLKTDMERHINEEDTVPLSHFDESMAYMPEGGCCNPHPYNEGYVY
The target in a further assay is T6, ERF (Homo sapiens, UniProt P50548 1-548).
T6 sequence: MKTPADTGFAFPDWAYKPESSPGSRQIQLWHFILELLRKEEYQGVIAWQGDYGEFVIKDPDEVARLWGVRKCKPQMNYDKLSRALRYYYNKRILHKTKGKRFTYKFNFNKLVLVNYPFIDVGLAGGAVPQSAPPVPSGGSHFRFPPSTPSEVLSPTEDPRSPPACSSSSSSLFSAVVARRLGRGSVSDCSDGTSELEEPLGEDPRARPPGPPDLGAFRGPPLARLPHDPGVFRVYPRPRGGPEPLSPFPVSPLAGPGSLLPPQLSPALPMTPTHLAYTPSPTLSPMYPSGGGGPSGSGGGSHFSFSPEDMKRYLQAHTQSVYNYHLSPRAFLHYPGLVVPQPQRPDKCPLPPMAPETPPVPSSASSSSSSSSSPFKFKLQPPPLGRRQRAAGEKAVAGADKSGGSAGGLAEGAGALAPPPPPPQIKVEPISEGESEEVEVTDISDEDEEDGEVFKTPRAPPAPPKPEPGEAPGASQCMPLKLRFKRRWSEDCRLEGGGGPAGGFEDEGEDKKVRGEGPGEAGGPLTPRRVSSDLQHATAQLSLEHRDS
The conditions noted are these: protein: recombinant; tags: N-terminal GST; dsDNA, one strand shown. The gist of the method: as §1

The target in another assay is T7, ETV3L (Homo sapiens, UniProt Q6ZN32 1-361).
T7 sequence: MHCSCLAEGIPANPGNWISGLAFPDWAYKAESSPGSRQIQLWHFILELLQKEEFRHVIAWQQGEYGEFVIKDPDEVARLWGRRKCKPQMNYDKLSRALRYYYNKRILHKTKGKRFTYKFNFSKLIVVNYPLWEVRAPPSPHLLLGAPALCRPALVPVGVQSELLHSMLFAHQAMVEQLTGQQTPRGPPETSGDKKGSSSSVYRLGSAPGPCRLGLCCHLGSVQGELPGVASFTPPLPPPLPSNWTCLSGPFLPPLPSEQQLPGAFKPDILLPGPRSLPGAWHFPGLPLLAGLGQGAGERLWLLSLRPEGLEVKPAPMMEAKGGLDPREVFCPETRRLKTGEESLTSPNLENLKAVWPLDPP
The note with it: protein: recombinant; tags: N-terminal GST; dsDNA, one strand shown. The gist of the method:
as §1

The target of another assay is T8, ETS2 (Homo sapiens, UniProt P15036 1-469).
T8 sequence: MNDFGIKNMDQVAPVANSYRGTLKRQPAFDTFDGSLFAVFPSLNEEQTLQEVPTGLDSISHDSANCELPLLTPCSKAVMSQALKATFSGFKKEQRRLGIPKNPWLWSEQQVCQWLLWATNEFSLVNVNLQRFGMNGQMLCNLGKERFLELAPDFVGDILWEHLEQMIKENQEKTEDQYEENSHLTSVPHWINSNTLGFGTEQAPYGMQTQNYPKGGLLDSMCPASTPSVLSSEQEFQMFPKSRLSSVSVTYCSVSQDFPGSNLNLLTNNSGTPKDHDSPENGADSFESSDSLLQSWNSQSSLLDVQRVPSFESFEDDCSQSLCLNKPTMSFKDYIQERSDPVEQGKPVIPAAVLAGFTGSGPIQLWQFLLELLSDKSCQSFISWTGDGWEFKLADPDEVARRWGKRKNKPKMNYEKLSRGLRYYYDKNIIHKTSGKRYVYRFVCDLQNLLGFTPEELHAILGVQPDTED
The conditions noted are these: protein: recombinant; tags: N-terminal GST; dsDNA, one strand shown. In short, it runs like this:
as §1

The next assay has as its target T9, SPDEF (Homo sapiens, UniProt O95238 1-335).
T9 sequence: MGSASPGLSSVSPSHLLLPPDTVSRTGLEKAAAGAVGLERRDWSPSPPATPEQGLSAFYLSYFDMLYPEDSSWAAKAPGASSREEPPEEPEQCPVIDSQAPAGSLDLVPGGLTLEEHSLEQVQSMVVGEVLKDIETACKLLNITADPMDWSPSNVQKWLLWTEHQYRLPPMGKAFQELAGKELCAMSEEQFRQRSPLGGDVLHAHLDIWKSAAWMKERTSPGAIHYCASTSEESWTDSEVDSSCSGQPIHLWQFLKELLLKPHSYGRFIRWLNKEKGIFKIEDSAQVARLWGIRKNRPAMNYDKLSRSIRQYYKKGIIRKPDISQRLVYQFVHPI
The conditions noted are these: protein: recombinant; tags: N-terminal GST; dsDNA, one strand shown. The gist of the method:
as §1

A further assay deals with T10, ETV7 (Homo sapiens, UniProt Q9Y603 1-341).
T10 sequence: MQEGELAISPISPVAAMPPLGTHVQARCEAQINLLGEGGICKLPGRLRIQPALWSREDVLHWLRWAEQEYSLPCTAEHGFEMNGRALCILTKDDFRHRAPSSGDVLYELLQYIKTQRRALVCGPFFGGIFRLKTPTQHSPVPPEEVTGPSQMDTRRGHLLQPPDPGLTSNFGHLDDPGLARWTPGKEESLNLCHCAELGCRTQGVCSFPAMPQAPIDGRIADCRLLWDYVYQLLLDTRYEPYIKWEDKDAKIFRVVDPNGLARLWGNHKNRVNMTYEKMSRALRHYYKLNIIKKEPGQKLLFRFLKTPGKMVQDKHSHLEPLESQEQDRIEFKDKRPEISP
The conditions noted are these: protein: recombinant; tags: N-terminal GST; dsDNA, one strand shown. In short, it runs like this:
as §1

The next assay deals with T11, ELF5 (Homo sapiens, UniProt Q9UKW6-2 1-255).
T11 sequence: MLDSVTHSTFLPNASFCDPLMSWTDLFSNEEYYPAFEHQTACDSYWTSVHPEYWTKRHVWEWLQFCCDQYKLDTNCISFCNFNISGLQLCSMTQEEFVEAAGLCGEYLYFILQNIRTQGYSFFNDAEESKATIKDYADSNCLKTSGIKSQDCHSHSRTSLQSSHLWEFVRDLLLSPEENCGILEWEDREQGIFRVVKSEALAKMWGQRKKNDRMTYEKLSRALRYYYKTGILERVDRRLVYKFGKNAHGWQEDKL
The note with it: protein: recombinant; tags: N-terminal GST; dsDNA, one strand shown. In short, it runs like this:
as §1

The target in a further assay is T12, ETV3 (Homo sapiens, UniProt P41162-2 1-143).
T12 sequence: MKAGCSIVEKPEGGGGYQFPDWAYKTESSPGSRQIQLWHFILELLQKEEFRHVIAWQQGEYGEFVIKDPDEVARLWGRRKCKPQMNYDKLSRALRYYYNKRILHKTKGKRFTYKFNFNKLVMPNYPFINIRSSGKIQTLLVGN
The note with it: protein: recombinant; tags: N-terminal GST; dsDNA, one strand shown. In short, it runs like this: as §1

Another assay deals with ETV6 (Homo sapiens, UniProt P41212 1-452). The note with it: protein: recombinant; tags: N-terminal GST; dsDNA, one strand shown. In short, it runs like this:
as §1

ETV6, sequence (P41212 whole entry): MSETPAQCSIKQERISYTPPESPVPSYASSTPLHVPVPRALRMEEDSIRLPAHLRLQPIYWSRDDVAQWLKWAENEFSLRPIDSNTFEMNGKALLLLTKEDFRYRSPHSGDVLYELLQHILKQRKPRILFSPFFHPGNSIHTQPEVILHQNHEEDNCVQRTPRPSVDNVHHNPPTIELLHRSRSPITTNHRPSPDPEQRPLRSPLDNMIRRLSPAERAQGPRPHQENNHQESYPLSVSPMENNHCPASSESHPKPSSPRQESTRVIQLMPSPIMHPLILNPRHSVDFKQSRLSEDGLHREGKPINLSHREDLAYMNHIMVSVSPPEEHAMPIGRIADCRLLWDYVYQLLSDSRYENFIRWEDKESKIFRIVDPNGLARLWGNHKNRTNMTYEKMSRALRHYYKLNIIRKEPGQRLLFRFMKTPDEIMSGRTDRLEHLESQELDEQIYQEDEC
CRX, sequence (O43186 whole entry): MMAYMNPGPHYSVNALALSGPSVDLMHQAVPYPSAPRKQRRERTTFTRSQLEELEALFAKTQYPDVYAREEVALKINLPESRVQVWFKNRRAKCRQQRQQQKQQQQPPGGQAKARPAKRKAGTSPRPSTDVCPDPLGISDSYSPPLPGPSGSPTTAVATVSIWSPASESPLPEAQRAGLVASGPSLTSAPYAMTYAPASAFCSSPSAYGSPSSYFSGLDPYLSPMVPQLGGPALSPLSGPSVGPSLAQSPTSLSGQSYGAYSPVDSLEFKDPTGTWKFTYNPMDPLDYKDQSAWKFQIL
HSF1, sequence (Q00613 whole entry): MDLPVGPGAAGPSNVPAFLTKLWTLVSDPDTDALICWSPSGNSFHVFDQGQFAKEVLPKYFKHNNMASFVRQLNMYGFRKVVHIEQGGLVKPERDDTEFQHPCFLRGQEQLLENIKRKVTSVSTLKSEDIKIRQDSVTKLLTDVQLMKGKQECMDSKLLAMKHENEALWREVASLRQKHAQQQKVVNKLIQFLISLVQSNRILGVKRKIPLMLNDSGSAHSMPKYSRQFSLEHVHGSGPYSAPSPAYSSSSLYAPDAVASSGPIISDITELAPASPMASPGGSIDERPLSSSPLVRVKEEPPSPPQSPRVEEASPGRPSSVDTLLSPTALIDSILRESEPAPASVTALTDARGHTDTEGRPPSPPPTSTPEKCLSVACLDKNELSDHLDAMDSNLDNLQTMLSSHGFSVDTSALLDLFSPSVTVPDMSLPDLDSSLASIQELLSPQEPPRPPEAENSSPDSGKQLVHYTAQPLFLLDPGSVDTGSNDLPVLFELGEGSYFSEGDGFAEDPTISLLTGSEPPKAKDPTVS
ELF4, sequence (Q99607 whole entry): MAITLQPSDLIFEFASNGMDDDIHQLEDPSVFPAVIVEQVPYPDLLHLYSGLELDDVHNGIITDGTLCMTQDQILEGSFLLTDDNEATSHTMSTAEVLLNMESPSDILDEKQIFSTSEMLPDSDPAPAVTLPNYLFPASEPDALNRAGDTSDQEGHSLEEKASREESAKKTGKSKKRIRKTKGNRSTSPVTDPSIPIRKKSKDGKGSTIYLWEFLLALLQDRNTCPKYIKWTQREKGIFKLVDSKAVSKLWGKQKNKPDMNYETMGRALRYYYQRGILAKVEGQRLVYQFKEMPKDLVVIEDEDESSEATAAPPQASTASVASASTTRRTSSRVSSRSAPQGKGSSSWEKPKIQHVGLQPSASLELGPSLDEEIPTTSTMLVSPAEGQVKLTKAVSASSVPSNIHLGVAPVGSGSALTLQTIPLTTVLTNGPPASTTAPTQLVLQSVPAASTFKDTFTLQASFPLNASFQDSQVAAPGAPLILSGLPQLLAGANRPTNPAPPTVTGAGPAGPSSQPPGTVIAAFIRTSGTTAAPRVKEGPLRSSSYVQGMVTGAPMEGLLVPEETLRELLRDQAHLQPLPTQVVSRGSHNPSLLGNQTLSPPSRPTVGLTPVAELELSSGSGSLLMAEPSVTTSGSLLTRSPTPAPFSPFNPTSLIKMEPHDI

For TCACTC, the binding signal with FEV is 1.23 fold enrichment (6-mer frequency, TF over GST control); with ETV5, 1.19 fold enrichment (6-mer frequency, TF over GST control); with HSF1 it was 1.11 fold enrichment (6-mer frequency, TF over GST control); with SPIC, 1.3 fold enrichment (6-mer frequency, TF over GST control); with ELF4, 1.24 fold enrichment (6-mer frequency, TF over GST control); with ELK4 it was 1.34 fold enrichment (6-mer frequency, TF over GST control). Moreover, the binding signal with ETV2 is 1.35 fold enrichment (6-mer frequency, TF over GST control); with ELF3, 1.26 fold enrichment (6-mer frequency, TF over GST control); with CRX it was 1.05 fold enrichment (6-mer frequency, TF over GST control); in the assay with ETV1 it was 1.18 fold enrichment (6-mer frequency, TF over GST control); with ERF it was 1.27 fold enrichment (6-mer frequency, TF over GST control); with ETV3L, 1.16 fold enrichment (6-mer frequency, TF over GST control). In addition, the binding signal is 1.23 fold enrichment (6-mer frequency, TF over GST control) with ETS2; 1.12 fold enrichment (6-mer frequency, TF over GST control) in the assay with SPDEF; 1.2 fold enrichment (6-mer frequency, TF over GST control) with ETV7; 1.1 fold enrichment (6-mer frequency, TF over GST control) in the assay with ELF5; 1.22 fold enrichment (6-mer frequency, TF over GST control) in the assay with ETV3; 1.19 fold enrichment (6-mer frequency, TF over GST control) with ETV6.
